Drawing on PubChem BioAssay, this text covers z-score and composite z-score for nine molecules.

Active and inactive are the calls of the source.

Assay [1] in a line: compound effects on differentiated 3T3-L1 adipocyte viability – cell-based, 3T3-L1 adipocytes, calcein-AM fluorescence, 48 h, basal, profiling panel (AID 1163). Particulars: 3T3-L1 adipocytes viability, higher = more signal.
Assay [2] in a line: compound effects on hepatocellular carcinoma cell viability – HepG2, calcein-AM fluorescence, 48 h, basal, profiling panel (AID 1164). Particulars: higher = more signal.
Assay [3] is described as follows: compound effects on multiple myeloma cell viability – MM1S, calcein-AM fluorescence, 48 h, basal, profiling panel (AID 1165).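 Note: viability of MM1S multiple myeloma cells under basal unstimulated conditions.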 Particulars: higher = more signal.
Assay [4] in a line: calcein-AM signal in unstimulated myeloma cells – cell-based, calcein-AM fluorescence, 48 h, PK04 Diversity Set, profiling panel (AID 1166).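 Note: cells grown under basal conditions without added stimulus.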 Particulars: RPMI8226 myeloma viability, higher = more signal.
Assay [5] in a line: JC-1 mitochondrial signal, unstimulated HepG2 cells – cell-based, JC-1 fluorescence, 24 h, 100 nL compound, profiling panel (AID 1167). Particulars: HepG2 mitochondrial potential, higher = more signal.
The nature of assay [6]: JC-1 mitochondrial signal, unstimulated adipocytes – cell-based, JC-1 fluorescence, 3T3-L1 adipocytes, 24 h, 100 nL compound, profiling panel (AID 1168). Particulars: JC-1 mitochondrial fluorescence, higher = more signal, called active from +8 up or from −8 down.
Assay [7] can be described thus: JC-1 mitochondrial signal, unstimulated myeloma cells – cell-based, JC-1 fluorescence, RPMI8226, 24 h, 100 nL compound, profiling panel (AID 1169). Particulars: JC-1 mitochondrial potential fluorescence, higher = more signal.
A short description of assay [8]: JC-1 mitochondrial signal, unstimulated MM1S myeloma – cell-based, JC-1 fluorescence, 24 h, 100 nL compound, profiling panel (AID 1170). Particulars: MM1S mitochondrial potential, higher = more signal.
The nature of assay [9]: resazurin metabolic signal in A549 cells – cell-based, resazurin fluorescence, 24 h, PK04 Diversity Set, profiling panel (AID 1171). Particulars: A549 viability, higher = more signal, called active from +8 up or from −8 down. Background: Alamar Blue is a resazurin reagent that responds to reducing activity.
A short description of assay [10]: resazurin metabolic signal in HepG2 cells – cell-based, resazurin fluorescence, 24 h, PK04 Diversity Set, profiling panel (AID 1172). Particulars: HepG2 viability, higher = more signal.
Assay [11] can be described thus: budding yeast growth changes without added modifier – OD600, strain BY4716, 24 h, basal condition, primary screen (AID 1173). Particulars: S. cerevisiae BY4716 growth, OD600, 24 h; higher = more signal, called active from +8 up or from −8 down.
A short description of assay [12]: viability profiling in MM1S myeloma cells – cell-based, resazurin fluorescence, basal, 24 h, PK04 Diversity Set, profiling panel (AID 1174). Particulars: higher = more signal, called active from +8 up or from −8 down.
The target in assay [13] is Dihydroorotate dehydrogenase (quinone), mitochondrial (Plasmodium falciparum (isolate 3D7)) (UniProt Q08210). The assay can be described thus: inhibition of P. falciparum DHODH – biochemical, C-terminal His tag, absorbance 600 nm, primary screen (AID 1175).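 Note: recombinant parasite enzyme with a five histidine tag at its C terminus.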 Particulars: PfDHODH enzyme, DCIP absorbance 600 nm; higher = more signal, called active from +8 up or from −8 down.
Chain of Dihydroorotate dehydrogenase (quinone), mitochondrial (Plasmodium falciparum (isolate 3D7)) (Q08210 whole entry, looked up): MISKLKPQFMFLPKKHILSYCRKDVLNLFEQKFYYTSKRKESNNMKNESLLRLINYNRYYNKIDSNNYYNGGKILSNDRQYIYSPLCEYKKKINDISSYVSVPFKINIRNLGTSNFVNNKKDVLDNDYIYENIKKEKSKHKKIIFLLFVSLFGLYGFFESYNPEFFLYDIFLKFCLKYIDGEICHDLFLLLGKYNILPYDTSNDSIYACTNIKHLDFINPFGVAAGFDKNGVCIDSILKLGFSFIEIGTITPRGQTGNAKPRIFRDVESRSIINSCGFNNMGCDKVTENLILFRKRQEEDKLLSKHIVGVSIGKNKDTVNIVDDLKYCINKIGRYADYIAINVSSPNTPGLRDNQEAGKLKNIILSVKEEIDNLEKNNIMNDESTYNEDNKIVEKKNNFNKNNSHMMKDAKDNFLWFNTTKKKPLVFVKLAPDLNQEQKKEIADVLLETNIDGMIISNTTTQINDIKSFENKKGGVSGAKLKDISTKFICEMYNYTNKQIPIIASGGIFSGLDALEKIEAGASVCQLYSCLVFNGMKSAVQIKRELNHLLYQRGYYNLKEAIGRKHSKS

A short description of assay [14]: growth modulation of vineyard yeast isolate – strain RM11-1a, OD600, basal, 24 h, primary screen (AID 1177).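 Note: cultures grown under basal conditions with no added stressor.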 Particulars: S. cerevisiae RM11-1a growth, OD600, 24 h; higher = more signal, called active from +8 up or from −8 down.
Assay [15] is described as follows: growth of efflux-deficient E. coli DRC39 – strain DRC39, OD650, 24 h, E. coli filamentation inducers, primary screen (AID 1178).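 Note: growth measured as culture turbidity by optical density at 650 nm.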 Particulars: E. coli DRC39 acrAB, higher = more signal, called active from +8 up or from −8 down.
The nature of assay [16]: growth of efflux-deficient E. coli DRC39 – strain DRC39, OD650, 48 h, E. coli filamentation inducers, primary screen (AID 1179).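 Note: screen aims at cell division blockers that make cells filament.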 Particulars: E. coli DRC39 delta-acrAB growth, higher = more signal, called active from +8 up or from −8 down.
A short description of assay [17]: viability profiling in RPMI8226 myeloma cells – cell-based, resazurin fluorescence, basal, 24 h, PK04 Diversity Set, profiling panel (AID 1180).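 Note: RPMI8826 multiple myeloma cell line at 5000 cells per well.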 Particulars: higher = more signal.
Assay [18] deals with E3 ubiquitin-protein ligase XIAP (Homo sapiens) (UniProt P98170). The assay can be described thus: small molecules binding XIAP protein – biophysical, small-molecule microarray, fluorescence 635 nm, primary screen (AID 1181).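 Note: score merges 667 nm emission and signal to noise over triplicate slides.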 Particulars: higher = more signal.
Chain of E3 ubiquitin-protein ligase XIAP (Homo sapiens) (P98170 whole entry, looked up, the tested form may be a part): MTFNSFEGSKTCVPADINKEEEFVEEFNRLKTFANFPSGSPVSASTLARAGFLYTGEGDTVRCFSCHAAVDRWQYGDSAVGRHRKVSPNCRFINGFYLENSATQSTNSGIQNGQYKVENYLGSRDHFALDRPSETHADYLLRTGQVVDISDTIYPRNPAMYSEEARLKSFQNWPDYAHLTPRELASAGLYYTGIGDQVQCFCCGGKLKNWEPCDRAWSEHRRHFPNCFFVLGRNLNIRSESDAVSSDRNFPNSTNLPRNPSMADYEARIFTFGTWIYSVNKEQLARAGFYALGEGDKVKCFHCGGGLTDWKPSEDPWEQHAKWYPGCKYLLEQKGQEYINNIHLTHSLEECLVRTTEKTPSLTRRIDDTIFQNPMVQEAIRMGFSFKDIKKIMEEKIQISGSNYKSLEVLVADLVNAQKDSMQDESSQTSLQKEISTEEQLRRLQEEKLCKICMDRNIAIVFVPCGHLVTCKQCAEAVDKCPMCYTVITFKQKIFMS
Assay [19] concerns XIP peptide (Xip251-270) binding. Nature of the assay: XIP fragment 251-270 binding compounds – biochemical, small-molecule microarray, fluorescence 635/667 nm, 0.1 µg/mL protein, primary screen (AID 1182). Particulars: fluorescent protein binding, 635 nm, higher = more signal, called active from +8 up or from −8 down.
The subject of the next assay is XIP peptide (Xip251-270). Nature of the assay: compounds binding XIP fragment 251-270 – biochemical, small-molecule microarray, fluorescence 635/667 nm, 0.5 µg/mL protein, primary screen (AID 1183). Particulars: fluorescence 635 nm, higher = more signal.

For `COC(=O)c1c(CC[C@@H](CO)NC(=O)Nc2ccc(OC)cc2)oc(C(=O)Cc2ccccc2)c1C(=O)OC`, the z-score is 1.01 in [1]; -0.255 in assay [2]; -0.581 in assay [3]; 0.141 in [4]; -0.115 in [5]; 0.695 (inactive) in assay [6]. The z-score in assay [7] was -0.204; in assay [8], 0.212; in assay [9], 0.367 (inactive); in assay [10], -0.325; in assay [11], -2.3 (inactive); in assay [12], 0.955 (inactive). Also, the z-score in assay [14] was 1.22 (inactive); in assay [15], 1.46 (inactive); in [16], 0.987 (inactive); in [17], 0.173. Moreover, the composite z-score in assay [13] was -1.09 (inactive); in assay [18], -0.0525; in [19], 0.684 (inactive); with XIP peptide (Xip251-270), 0.678.

In the case of `CC(C)[C@@H](C(=O)O)n1cc(-c2ccccn2)nn1`, the z-score was 1.05 in assay [1]; 0.106 in [2]; -0.0169 in assay [3]; 0.516 in assay [4]; 0.422 in [5]; 0.592 (inactive) in [6]. The z-score in [7] was -0.276; in assay [8], 0.414; in assay [9], 0.756 (inactive); in assay [10], 0.735; in assay [11] it was -1.37 (inactive); in [12], 1.11 (inactive). In addition, the z-score in assay [14] is -0.52 (inactive); in assay [15], 1.87 (inactive); in [16] it was 1.17 (inactive); in [17] it was 0.386. Moreover, the composite z-score in assay [13] was -0.206 (inactive); in assay [18] it was -0.0597; in [19] it was 0.353 (inactive); in the assay on XIP peptide (Xip251-270) it was -0.548.

With `CC(C)(C)OC(=O)CC[C@]1(C(=O)NCc2ccccc2)N=C(c2ccc(OCCCO)cc2)O[C@H]1c1ccccc1N=[N+]=[N-]`, the z-score in assay [1] is 2.99; in [2], -0.957; in assay [3], -0.369; in [4] it was -1.52; in assay [5], 2.24; in [6], 2.6 (inactive). Also, the z-score in assay [7] is -0.578; in assay [8] it was -0.669; in [9] it was -0.413 (inactive); in assay [10], 0.384; in [11], 0 (inactive); in assay [12] it was -0.439 (inactive). Moreover, the z-score in assay [14] was 0.892 (inactive); in [15], 3.14 (inactive); in assay [16], 1.08 (inactive); in [17], -0.2. For the same molecule, the composite z-score in assay [13] was 1.18 (inactive); in [18], -0.0095; in assay [19] it was 0.735 (inactive); in the assay with XIP peptide (Xip251-270), 0.725.

Turning to `C=CCC(OC(C)=O)[C@@H]1[C@@H](N(Cc2ccc(-c3ccccc3)cc2)C(=O)c2ccc(-c3ccccc3)cc2)c2cc(OCCCO)ccc2N1C(=O)c1ccc(-c2ccccc2)cc1` (stereo not given in full), the z-score is 0.948 in assay [1]; 0.623 in [2]; 0.787 in assay [3]; 0.18 in [4]; 2.74 in assay [5]; 0.111 (inactive) in assay [6]. Moreover, the z-score in assay [7] is -0.176; in assay [8], -0.0803; in [9], 1.4 (inactive); in assay [10], 1.46; in assay [11], -0.435 (inactive); in [12] it was 1.4 (inactive). Moreover, the z-score in assay [14] is -0.738 (inactive); in [15], 1.34 (inactive); in [16], 0.995 (inactive); in assay [17], 0.899. Further, the composite z-score was 0.169 (inactive) in assay [13], -0.0102 in assay [18], -0.959 (inactive) in assay [19] and -0.58 in the assay on XIP peptide (Xip251-270).

Regarding `O=C1c2ccccc2C(=O)c2cc([C@H]3Oc4ccccc4S(=O)(=O)N4CCC[C@@H]34)ccc21`, the z-score in assay [1] was 1.07; in assay [2], 0.158; in assay [3], -2.6; in assay [4], 0.558; in assay [5], 2.04; in assay [6], 0.282 (inactive). The z-score in assay [7] is 0.103; in assay [8], -0.752; in assay [9], 0.623 (inactive); in assay [10], 1.62; in assay [11] it was -2.8 (inactive); in assay [12], 0.566 (inactive). Further, the z-score was -1.5 (inactive) in [14], 2.89 (inactive) in assay [15], 1.21 (inactive) in assay [16] and 0.476 in assay [17]. Further, the composite z-score is 0.342 (inactive) in assay [13], 0.0374 in assay [18], -1.15 (inactive) in [19] and -1.82 in the assay on XIP peptide (Xip251-270).

On to `[N-]=[N+]=Nc1ccccc1[C@H]1OC(c2ccc(OCCCO)cc2)=N[C@@]1(Cc1ccccc1)C(N)=O`, for which the z-score in assay [1] is 1.26; in assay [2], 0.13; in assay [3], -3.09; in assay [4], -3.37; in assay [5], 0.912; in assay [6] it was 3.11 (inactive). Further, the z-score in [7] is -1.05; in assay [8] it was -1.45; in assay [9], -1.6 (inactive); in [10] it was 0.0234; in assay [11], -1.69 (inactive); in assay [12], -1.29 (inactive). The z-score in assay [14] is 0.401 (inactive); in assay [15], 2.24 (inactive); in assay [16], 1.45 (inactive); in assay [17], -1.96. Besides, the composite z-score is -0.227 (inactive) in assay [13], -0.0351 in [18], 1.05 (inactive) in assay [19] and 0.657 in the assay with XIP peptide (Xip251-270).

`COc1ccc([Si](C)(C)[C@H]2[C@H](CC(=O)N(CCO)Cc3ccccc3)O[C@@]3(C(=O)N(Cc4cccc(N5C(=O)COc6ccccc65)c4)c4ccccc43)[C@@H]2C)cc1`: the z-score in assay [1] was 0.446; in [2], -0.647; in assay [3] it was -0.945; in assay [4], -2.66; in [5], 0.502; in [6], 1.2 (inactive). Besides, the z-score in assay [7] is -0.943; in assay [8], -0.397; in [9], -0.899 (inactive); in assay [10], 0.0785; in assay [11], 0.337 (inactive); in assay [12], -1.48 (inactive). Also, the z-score is 2.62 (inactive) in [14], 2.07 (inactive) in [15], 2.13 (inactive) in assay [16] and -2.97 in assay [17]. The composite z-score in assay [13] was -0.149 (inactive); in assay [18] it was 0.0727; in assay [19], 1.65 (inactive); with XIP peptide (Xip251-270) it was 0.727.

Consider `C=CCN1C(=O)[C@@]2(O[C@@H](CCO)[C@H]([Si](C)(C)c3ccc(OC)cc3)[C@H]2C)c2cc(N(C=O)c3ccccc3)ccc21`, for which the z-score is 0.412 in [1]; -4.73 in assay [2]; -2.68 in assay [3]; -4.39 in assay [4]; -2.22 in assay [5]; 1.53 (inactive) in [6]. The z-score in assay [7] is -1.05; in [8], -2.14; in assay [9], -4.7 (inactive); in [10] it was -6.2; in assay [11] it was -0.425 (inactive); in assay [12], -8.88 (active). Also, the z-score in assay [14] was -0.592 (inactive); in [15], 2.62 (inactive); in [16], 1.81 (inactive); in assay [17] it was -6.21. Moreover, the composite z-score was -0.459 (inactive) in assay [13], -0.0203 in [18], 0.527 (inactive) in [19] and 0.345 in the assay with XIP peptide (Xip251-270).

Regarding `COCCOC(=O)N1C(=O)[C@@]2(c3ccccc31)[C@H](C(=O)Nc1nc3ccccc3s1)[C@H]1C(=O)O[C@H](c3ccccc3)[C@H](c3ccccc3)N1[C@@H]2c1ccc(O)cc1`, the z-score in assay [1] was 0.471; in [2] it was -1.49; in assay [3], -3.26; in [4], -3.76; in assay [5], -3.44; in [6], 1.01 (inactive). The z-score in assay [7] is -1.05; in [8], -1.87; in [9], 0.35 (inactive); in assay [10], 0.148; in assay [11], 2.4 (inactive); in assay [12] it was -1.22 (inactive). Besides, the z-score is 4.4 (inactive) in [14], 1.23 (inactive) in [15], 1.84 (inactive) in assay [16] and -0.898 in assay [17]. Further, the composite z-score is -2.63 (inactive) in [13], -0.0025 in assay [18], 1.03 (inactive) in assay [19] and 0.748 with XIP peptide (Xip251-270).
